# The source made the active and inactive calls. Entries that show only a call come without a potency. Calls come from the whole dose curve.
# Target: Muscarinic acetylcholine receptor M1 (Homo sapiens) (UniProt P11229)
# Experiment: Cholinergic receptor muscarinic 1 (CHRM1) small molecule agonists, cell-based qHTS assay (AID 1963589); note: nearly all actives have a fitted effect of over 35% in size
# Conditions: CHRM1-CHO cells, agonist mode, calcium flux fluorescence; series mostly up to 76.8 µM
# From the text: National Center for Advancing Translational Sciences [NCATS]
# Division of Preclinical Innovation [DPI]
# U.S. Environmental Protection Agency [EPA]
# National Institutes of Environmental Health Sciences [NIEHS]
# National Toxicology Program [NTP]
# U.S. Food and Drug Administration [FDA]
# The CHRM1 is a muscarinic receptor. This receptor plays a crucial role in learning and memory processes and has long been identified as a promising therapeutic target for the improvement of cognitive decline in Alzheimer's disease (AD). The CHRM1-CHO cell line stably expressing human muscarinic acetylcholine receptor M1 (CHRM1) can be used for screening agonists and antagonists of interactions between CHRM1 and its ligands. The CHRM1-CHO Calcium Flux Assay is a homogeneous fluorescence-based assay for detecting the intracellular calcium level using FDSS kinetic plate reader system.
# CHRM1-CHO cells were dispensed at 1000 cells/3uL/well in 1536-well black-clear bottom plates using a Multidrop Dispenser. After the assay plates were incubated at a 37 C/5% CO2 incubator for 18 h, 3 uL of Dye Loading Buffer was transferred to the assay plate by a Flying Reagent Dispenser. The assay plates were incubated at 37 C for 1h. For agonist mode, 23 nL of compounds dissolved in DMSO, positive controls or DMSO only was transferred to the assay plate by a pin tool. […] Each test compound was measured at 15 concentrations in three independent runs.
# Muscarinic acetylcholine receptor M1 (Homo sapiens), sequence (P11229 whole entry, looked up): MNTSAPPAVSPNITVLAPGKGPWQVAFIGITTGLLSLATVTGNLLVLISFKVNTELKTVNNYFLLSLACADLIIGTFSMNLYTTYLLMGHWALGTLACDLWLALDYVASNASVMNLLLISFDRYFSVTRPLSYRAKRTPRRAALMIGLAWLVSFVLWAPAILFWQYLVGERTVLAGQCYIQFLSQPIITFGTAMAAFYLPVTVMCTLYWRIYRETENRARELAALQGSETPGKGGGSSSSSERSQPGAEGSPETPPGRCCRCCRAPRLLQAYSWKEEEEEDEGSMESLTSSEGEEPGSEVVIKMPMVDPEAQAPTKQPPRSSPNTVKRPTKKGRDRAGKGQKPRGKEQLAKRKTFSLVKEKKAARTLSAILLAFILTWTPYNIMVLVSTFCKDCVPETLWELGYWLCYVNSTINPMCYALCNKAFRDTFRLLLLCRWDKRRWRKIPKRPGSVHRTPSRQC
SMILES,Potency,activation
CC(C)=CC(=O)O,inactive,
C[C@]12CCC(=O)C=C1CC[C@@H]1[C@@H]2[C@@H](O)C[C@@]2(C)[C@H]1CC[C@]2(O)C(=O)COC(=O)CCC(=O)O,inactive,
C=COCCCCO,inactive,
CC(C)NCC(O)c1ccc2ccccc2c1 (stereo not given),inactive,
CC1=CC(O)CC(C)(C)C1 (stereo not given),inactive,
C=C(C)C(=O)OCCOCC,inactive,
O=C1OC(=O)C2C3C=CC(C3)C12 (stereo not given),inactive,
OCC(F)(F)F,inactive,
COc1ccc(-c2cc(C(F)F)nn2-c2ccc(S(N)(=O)=O)cc2)cc1F,inactive,
O=C(OCC1(COC(=O)c2cccnc2)CCCC(COC(=O)c2cccnc2)(COC(=O)c2cccnc2)C1O)c1cccnc1,inactive,
Nc1ccc(C(=O)OCC(O)CO)cc1 (stereo not given),inactive,
CCCCOCC(C)O (stereo not given),inactive,
Cc1ccc(N)nc1,inactive,
C=C1CC[C@H]2O[C@]2(C)CC[C@@H]2[C@@H]1CC2(C)C,inactive,
COc1c(N2C[C@@H]3CCCN[C@@H]3C2)c(F)cc2c(=O)c(C(=O)O)cn(C3CC3)c12,inactive,
OC[C@@H](O)[C@@H](O)CO,inactive,
CC(O)CN(CCCN(C)C)CCCN(C)C (stereo not given),inactive,
CC(=O)OCC(C)C,inactive,
CC/C=C\CCOC(=O)c1ccccc1,inactive,
NC[C@H]1O[C@H](O[C@H]2[C@H](O[C@@H]3O[C@H](CO)[C@@H](O)[C@H]3O)C(O)[C@H](N)C[C@@H]2N)[C@H](N)[C@@H](O)[C@@H]1O (stereo not given in full),,0.272% [at 6.97 µM] (inactive)

SMILES,Potency,activation
C=COCC1CCC(CO)CC1 (stereo not given),inactive,
O=C(/C=C/c1ccccc1)OC/C=C/c1ccccc1,inactive,
NC(=O)NS(=O)(=O)c1ccc(N)cc1,inactive,
CCOC(=O)c1ccc(OC(=O)CCCCCN=C(N)N)cc1,inactive,
O=C(O)c1cccc(C(=O)O)c1C(=O)O,inactive,
C=CC(=C)CC/C=C(\C)CCC=C(C)C,,-0.116% [at 15.8 µM] (inactive)
Clc1cc(Cl)c(Cl)nc1Cl,inactive,
Cc1ccc(O)cn1,inactive,
CN(C)CCC=C1c2ccccc2C=Cc2ccccc21,inactive,
CCC1(C)C(=O)N(Cl)C(=O)N1Cl (stereo not given),inactive,
CC(C)(O)CCc1ccccc1,inactive,
CC(=O)N/N=C/c1ccc([N+](=O)[O-])o1,inactive,
C=CC(C)(O)CCCC(C)CCCC(C)CCCC(C)C (stereo not given),inactive,
O=C1Nc2cc(Cl)ccc2Oc2ccccc21,inactive,
CCCCCCCCSCc1cc(C)c(O)c(CSCCCCCCCC)c1,inactive,
CC(C(=O)O)c1ccc2c(c1)Cc1cccnc1O2 (stereo not given),inactive,
O=C(C(Cl)Cl)N1CCOC12CCCCC2,inactive,
C=C(C)C(=O)OCCN(CC)CC,inactive,
O=c1cccccc1O,inactive,
O=c1cc[nH]cc1,inactive,

# — PubChem BioAssay (Tox21)
